PubChem BioAssay AID1345085 (National Center for Advancing Translational Sciences (NCATS), 2018)
Records with an inconclusive call do not appear. Calls of active or inactive are those of the source. Calls come from the whole dose curve; as a rule, active = well fitted cell-killing curve with a large enough effect; inconclusive = small, poorly fitted or top-dose-only effect, or effect the other way; inactive = no such curve, though single readings can be large or run the other way.

System: CASKI
Experiment: Confirmatory qHTS for gynecologic anti-cancer compounds from libraries of approved drugs and bioactive compounds; note: nearly all actives have a fitted effect of over 55% in size
Conditions: gynecologic cancer cell panel viability, ATPlite luminescence, 48 h; series mostly up to 57.6 µM
How it was run: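 1,000 cells/well; 16 h pre-incubation 37 C, 5% CO2; pin-transferred cpd in DMSO, 11 conc (1:3), 57.5 uM–0.977 nM; 48 h; ATPlite, 15 min RT; luminescence → IC50.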
% is set by controls: 0 for no effect and ±100 for the full control effect; potency is the fitted concentration of half-maximal effect.

SMILES | Potency | activity change, negative = viability loss
CN(C)CCC(CSc1ccccc1)Nc1ccc(S(=O)(=O)NC(=O)c2ccc(N3CCN(Cc4ccccc4-c4ccc(Cl)cc4)CC3)cc2)cc1[N+](=O)[O-] (centres undefined) | 3.85 µM (active) | –
Oc1cn2c(n1)Nc1ccc(Cl)c(Cl)c1C2 | inactive | –
Cc1ccc(C(=O)N(CCCN)C(c2nc3cc(Cl)ccc3c(=O)n2Cc2ccccc2)C(C)C)cc1 (centres undefined) | 27.3 µM (active) | –
O=c1[nH]c(=O)n([C@H]2C[C@H](O)[C@@H](CO)O2)cc1C(F)(F)F | 9.68 µM (active) | –
CC(C)(C)C(=O)OCOP(=O)(COCCn1cnc2c(N)ncnc21)OCOC(=O)C(C)(C)C | inactive | –
CCCC(Nc1nc(-c2ccc(NC(=O)NCC)c(OC)c2)ncc1C)c1cccnc1 (centres undefined) | inactive | –
CCc1cccc(CC)c1NC(=O)N1Cc2[nH]nc(NC(=O)c3ccc(N4CCN(C)CC4)cc3)c2C1 | 19.3 µM (active) | –
CCC(=O)N1CCN(c2ccc(-n3c(=O)ccc4cnc5ccc(-c6cnc7ccccc7c6)cc5c43)cc2C(F)(F)F)CC1 | – | -25.9% [at 10.7 µM] (inactive)
COCCOc1nc(-c2ccc(Cl)c(Cl)c2)n(-c2ccc(NC(=O)CCl)cc2)n1 | inactive | –
OC[C@H]1O[C@@H](n2cnc3c(=S)nc[nH]c32)[C@H](O)[C@@H]1O | 4.85 µM (active) | –
CC(Oc1cc(-n2cnc3ccc(CN4CCN(C)CC4)cc32)sc1C(N)=O)c1ccccc1C(F)(F)F (centres undefined) | 13.7 µM (active) | –
C=CC(=O)Nc1cc2c(Nc3ccc(F)c(Cl)c3)ncnc2cc1OCCCN1CCOCC1 | 27.3 µM (active) | –
CCCCc1oc2ccccc2c1C(=O)c1cc(I)c(OCCN(CC)CC)c(I)c1 | 79.4 µM (active) | –
CN1CCN(Cc2ccc(NC(=O)Nc3ccc(Oc4cc(NC(=O)C5CC5)ncn4)cc3)cc2C(F)(F)F)CC1 | 0.611 µM (active) | –
Cc1[nH]c2ccccc2c1CCNCc1ccc(/C=C/C(=O)NO)cc1 | 0.611 µM (active) | –
COc1cc(N2CCC(N)CC2)ccc1Nc1ncc(Cl)c(-c2c[nH]c3ccccc23)n1 | 24.3 µM (active) | –
Cc1ccccc1C(OCCN(C)C)c1ccccc1 (centres undefined) | inactive | –

SMILES | Potency | activity change, negative = viability loss
O=C(Nc1cn[nH]c1-c1nc2ccc(CN3CCOCC3)cc2[nH]1)NC1CC1 | 2.73 µM (active) | –
CN(C)CC/C=C1\c2ccccc2COc2ccccc21 | inactive | –
FC(F)(F)c1ccc(/C=C/c2nc(COc3ccc(CCCCn4ccnn4)cc3)co2)cc1 | 0.137 µM (active) | –
O=c1cc(CN2CCOCC2)occ1OCCCCCSc1ccnc2cc(C(F)(F)F)ccc12 | 24.3 µM (active) | –
CC(C)C[C@H](NC(=O)[C@@H](NC(=O)c1cccc(-c2ccccc2)n1)[C@@H](C)O)B(O)O | 0.0611 µM (active) | –
CN1CCN(c2cccc(Nc3nc4c(-c5ccc(S(C)(=O)=O)cc5)cccn4n3)c2)CC1 | inactive | –
C#C[C@]1(O)CC[C@H]2[C@@H]3CCC4=CC(=O)CC[C@@H]4[C@H]3CC[C@@]21CC | inactive | –
CCN1CCN(Cc2ccc(-c3cc4c(NC(C)c5ccccc5)ncnc4[nH]3)cc2)CC1 (centres undefined) | 19.3 µM (active) | –
Cc1cc(C2CCCCC2)n(O)c(=O)c1 | 3.96 µM (active) | –
COc1ccc(-c2ccc3c(N4CCOCC4C)nc(N4CCOCC4C)nc3n2)cc1CO (centres undefined) | inactive | –
CNC1CCC(N(Cc2cccc(-c3ccncc3)c2)C(=O)c2sc3ccccc3c2Cl)CC1 (centres undefined) | 34.3 µM (active) | –
CNCc1ccc(-c2[nH]c3cc(F)cc4c3c2CCNC4=O)cc1 | inactive | –
COc1cc(F)c(F)c(Nc2ccc(I)cc2F)c1NS(=O)(=O)C1(CC(O)CO)CC1 (centres undefined) | inactive | –
CC(=O)NCC(=O)N1C2CCC1c1cc(Nc3ncc(C(F)(F)F)c(NC4CCC4)n3)ccc12 (centres undefined) | 9.68 µM (active) | –
CCc1c2c(nc3ccc(O)cc13)-c1cc3c(c(=O)n1C2)COC(=O)[C@]3(O)CC | 0.153 µM (active) | –
CCC1=CC2CN(C1)Cc1c([nH]c3ccccc13)[C@@](C(=O)OC)(c1cc3c(cc1OC)N(C)[C@H]1[C@@](O)(C(=O)OC)[C@H](OC(C)=O)[C@]4(CC)C=CCN5CC[C@]31[C@@H]54)C2 (some centres undefined) | inactive | –
CN(c1nccc(=O)[nH]1)C1CCN(c2nc3ccccc3n2Cc2ccc(F)cc2)CC1 | inactive | –
